# Assay outcomes: PubChem, several laboratories
# FAS-TE inh = inhibitors of human fatty acid synthase thioesterase domain | inhibition, % at 15 µM | P49327 | hit rate 0.67% among 360,000 | recombinant FAS-TE, OMFH fluorogenic substrate, fluorescence endpoint;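 active means compounds whose normalised, plate-corrected inhibition of enzyme fluorescence in the single-dose primary screen is 50% or more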
# ADAM10 inh = inhibitors of human ADAM10. O14672. recombinant ADAM10, EDANS/DABCYL FRET peptide cleavage, 3 h. inhibition, % at 7 µM. hit rate 0.62% among 370,000;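 active means inhibition above a per-campaign cutoff equal to the mean of compounds falling between control-based bounds plus 3 SD, cut at about 20% in these data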
# NR3A LBD binder = modulates the human NR3A ligand-binding domain | Tm shift relative to glycine control, % at 25 µM | hit rate 2.5% among 340,000 | NR3A LBD differential scanning fluorimetry, Tm shift; 0% = protein alone, 100% = glycine-bound protein;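 active means melting temperature shift of at least 10% of the positive control shift, at one fixed dose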
# ADAM17 inh = ADAM17 inhibition, QFRET primary screen; recombinant ADAM17, EDANS/DABCYL FRET peptide cleavage; inhibition, % at 6.95 µM; hit rate 0.83% among 370,000;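 active means inhibition above the mean of compounds lying between control limits plus 3 SD, set per campaign, cut at about 8.5% in these data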
# Target sequence (P78536 215-824 limits assumed): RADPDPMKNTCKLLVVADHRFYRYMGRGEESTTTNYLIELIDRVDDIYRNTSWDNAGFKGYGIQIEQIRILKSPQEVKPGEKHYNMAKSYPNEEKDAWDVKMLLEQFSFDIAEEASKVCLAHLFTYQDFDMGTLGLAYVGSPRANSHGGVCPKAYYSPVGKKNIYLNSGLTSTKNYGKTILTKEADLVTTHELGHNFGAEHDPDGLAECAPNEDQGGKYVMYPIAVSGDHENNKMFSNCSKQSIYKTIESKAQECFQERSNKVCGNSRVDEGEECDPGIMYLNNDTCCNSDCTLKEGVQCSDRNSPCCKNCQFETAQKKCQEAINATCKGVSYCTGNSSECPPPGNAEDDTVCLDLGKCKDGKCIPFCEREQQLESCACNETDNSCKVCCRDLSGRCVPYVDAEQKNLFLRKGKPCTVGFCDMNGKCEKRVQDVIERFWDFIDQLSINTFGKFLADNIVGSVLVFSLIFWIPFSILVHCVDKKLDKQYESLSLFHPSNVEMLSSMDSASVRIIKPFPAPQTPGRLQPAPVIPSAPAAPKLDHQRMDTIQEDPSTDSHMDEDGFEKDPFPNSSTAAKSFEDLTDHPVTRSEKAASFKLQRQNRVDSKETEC
# aDG glyco act = alpha-DG glycosylation activation | hit rate 0.22% among 360,000 | activation, % at 10 µM | Pro5-aDG cells, alpha-DG glycosylation AlphaScreen (IIH6); 0% Pro5, 100% B10-LARGE cell signal;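 active means activation of at least 8% versus controls, or a plate z-score of at least 8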;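 further: Pro5 are CHO cells carrying HIG-tagged alpha-DG that lacks glycosylation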
# ADAM10 confirm = confirmation of inhibitors of human ADAM10. shares compounds with ADAM10 inh. ADAM10 QFRET peptide cleavage, EDANS fluorescence. inhibition, % at 6.95 µM. hit rate 1% among 2,100. AID 743208;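 active means inhibition above about 20% chosen separately for each screening run, limit read from the data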
# ADAM17 ctr = inhibits human ADAM17 in ADAM10 exosite counter-screen; shares compounds with ADAM10 inh; ADAM17 QFRET peptide cleavage, EDANS fluorescence; inhibition, % at 6.95 µM; hit rate 0.5% among 2,100; AID 743214;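 active means mean triplicate inhibition above the solvent-only control wells' mean plus 3 SD, cut at about 12% in these data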
# Hits are given with their value; 0 = inactive; - = not tested or not shown. Compounds with a hit are over-represented: about 4% of the library has one in this group of screens.
SMILES,FAS-TE inh,ADAM10 inh,NR3A LBD binder,ADAM17 inh,aDG glyco act,ADAM10 confirm,ADAM17 ctr
CCOc1ccc(OCCC(=O)OCC(=O)Nc2ccc(C)c(S(=O)(=O)N3CCCCC3)c2)cc1,0,23,0,0,0,0,0
Cc1[nH]n(-c2ccccc2)c(=O)c1/C=N/NC(=O)c1cccc([N+](=O)[O-])c1,0,0,0,0,0,-,-
C#CCN(C[C@@H]1[C@@H](OC(=O)NCc2ccc(OC)c(OC)c2)[C@@H](OC(=O)NCc2ccc(OC)c(OC)c2)Cn2c(=O)n(CCCCCC)c(=O)n21)S(=O)(=O)c1ccc(C)cc1,0,21,-,0,0,0,0
CC1(C)CC(=O)C=C(c2ccc(COC(=O)C(c3ccccc3)c3ccccc3)cc2)C1=O,0,20,-,0,0,0,0
CNC(=O)c1[nH]cnc1C(=O)NCC(=O)OC(C)(C)C,0,0,0,0,0,-,-
O=C(Nc1ccc(OCC(F)(F)C(F)F)c(C(F)(F)F)c1)c1ccccc1,0,24,27,0,0,0,0
COc1ccc(NC(=O)CSc2nc3c([nH]c4ccccc43)c(=O)n2C)cc1,0,57,0,0,0,0,0
CN(Cc1ccccc1)C(=O)c1[nH]cnc1C(=O)N[C@@H](Cc1ccccc1)C(=O)OC(C)(C)C,0,23,0,0,0,0,0
O=C(Nc1ccccc1)c1nc[nH]c1C(=O)NCc1ccccc1,0,24,0,0,0,0,0
OC(c1ccc(Cl)c(F)c1)c1ncc(-c2ccc(Cl)cc2)[nH]1 (stereo not given),0,20,-,0,0,0,0
CCCC(=O)NNC(=O)CCC(=O)NCc1ccccc1,0,0,0,0,0,-,-
COc1cc(CNn2c(C)n[nH]c2=S)cc(Cl)c1OCc1ccccc1,0,28,0,0,0,0,0
COC(C(=O)Nc1ccc(S(=O)(=O)Nc2cccc3ccccc23)cc1)c1ccccc1 (stereo not given),0,21,0,0,0,0,0
Nc1ccc(S(=O)(=O)Nc2nccs2)cc1N=Nc1ccccc1[N+](=O)[O-],0,22,0,0,0,0,0
O=C(/C=C/c1cccc([N+](=O)[O-])c1)Nn1c(-c2ccccc2F)nc2ccccc2c1=O,0,24,0,0,0,0,0
CC1CCN(S(=O)(=O)c2ccc(NC(=O)CN3C(=O)NC(C)(c4ccccc4)C3=O)cc2)CC1 (stereo not given),0,0,0,0,0,-,-
COc1ccc(NC(=O)Nc2nnc(-c3ccco3)s2)cc1,0,0,0,0,0,-,-
CCOC(=O)C(C(=O)OCC)C(C)C#CCN1CCCCC1 (stereo not given),0,0,0,0,0,-,-
COc1cc(NC(=O)[C@H]2CSCN2C(=O)[C@@H]2CCC(=O)N2)cc(OC)c1OC,0,0,0,0,0,-,-
Nc1ccc(-c2c3ccc(=O)cc-3oc3cc(O)ccc23)c(C(=O)O)c1,0,-,0,-,0,-,-
CCc1cc(C(=O)Cc2ccc(F)cc2)c(O)cc1O,0,23,0,0,0,0,0
O=C(COc1ccccc1)NC1CCS(=O)(=O)C1 (stereo not given),0,0,0,0,0,-,-
CN(C)C(=O)CSc1nc(-c2ccccc2)c(-c2ccccc2)o1,0,0,0,0,0,-,-
CCOc1ccc(S(=O)(=O)n2cnc3ccccc32)cc1,0,64,0,0,0,0,0
O=C(C(Cc1ccccc1)N1C(=O)C2C3C=CC(C3)C2C1=O)N1CCCCCC1 (stereo not given),0,0,0,0,0,-,-
SMILES,FAS-TE inh,ADAM10 inh,NR3A LBD binder,ADAM17 inh,aDG glyco act,ADAM10 confirm,ADAM17 ctr
OC(c1cccc(F)c1)c1ncc(-c2ccc(Oc3ccccc3)cc2)[nH]1 (stereo not given),0,23,-,0,0,0,0
COc1ccccc1NC(=O)Nc1ccc(-n2ccc(C(F)(F)F)n2)cc1,0,30,0,0,0,0,0
Cc1cccc(NC(=O)c2nc[nH]c2C(=O)N[C@H](C)c2ccccc2)c1,0,23,0,0,0,0,0
CCOc1ccc(OCCC(=O)OCC(=O)Nc2cc(S(=O)(=O)N3CCOCC3)ccc2C)cc1,0,68,0,0,0,0,0
Cc1cc(C(=O)OC(C(=O)Nc2ccc(C)c(Cl)c2)c2ccccc2)c(C)o1 (stereo not given),0,22,26,0,0,0,0
O=C(CCc1nc2ccccc2c(=O)[nH]1)Nc1ccc(N2CCCCC2)cc1,0,0,0,0,0,-,-
COc1ccccc1NC(=O)Nc1sccc1-c1nc2ccccc2s1,0,0,0,0,0,-,-
CC(C)(C)OC(=O)NCc1ccc(CNC(=O)c2nc[nH]c2C(=O)NCc2ccccc2)cc1,0,21,0,0,0,0,0
O=C(N[C@@H](Cc1ccccc1)C(=O)OCc1ccccc1)c1nc[nH]c1C(=O)N1CCc2ccccc2C1,0,20,0,9.3,0,0,0
CC(C)c1c(C(=O)N/N=C/c2ccncc2)nnn1-c1nonc1N,0,0,0,0,0,-,-
O=C(Nc1ccc(Cl)c([N+](=O)[O-])c1)C(Sc1ccccc1)c1ccccc1 (stereo not given),0,26,28,11,0,0,0
Cc1ccccc1CN1C(=O)CSCC1(C)C(=O)NCc1ccccc1 (stereo not given),-,0,-,0,0,-,-
CC(=O)NCCc1nc2cc(NS(=O)(=O)c3ccccc3)ccc2n1C,0,0,0,0,0,-,-
CC/C=C\[C@H](O)[C@H](O)C1=C(C)C(=O)[C@]2(O1)C(=O)N[C@@](OC)(C(=O)c1ccccc1)C2O (stereo not given in full),0,63,0,0,0,0,0
CC(=O)c1c(C)nc2sc3c(=N)n(N)cnc3c2c1-c1ccc(Cl)cc1,0,21,0,0,0,0,0
c1ccc(Oc2ccc(-c3ccnc4nc(N5CCN(c6ccccc6)CC5)nn34)cc2)cc1,0,0,0,0,0,-,-
COc1cc2c(cc1CNC[C@H]1O[C@@H](n3cc(C)c(=O)[nH]c3=O)C[C@@H]1O)OCO2,0,0,-,0,0,-,-
C/C(=N/NC(=O)c1nnn(-c2nonc2N)c1CSc1ccc(Cl)cc1)c1ccncc1,0,0,-,0,0,-,-
Cc1ccc(NC(=S)NCc2ccc(F)cc2)cc1,0,0,0,0,0,-,-
Cc1occc1C(=O)N/N=C/c1ccc(OCc2ccccc2)cc1,0,21,35,0,0,0,0
